Hit rate of the full screen: of about 13,000 compounds, about 3,200 (25%) showed an effect of 50% or more. This is one part of the list.
Test system: P. falciparum stage V gametocytes
Parameters: BacTiter-Glo ATP luminescence viability of purified stage V gametocytes in 384-well plates, per cent inhibition versus DMSO
Conditions: 48 h, 5 µM; inhibitor

Row | SMILES | % Inhibition [%]
1 | O=C(CCCCCCc1ccccc1)Nc1ccc2nc3c(c(NCc4ccccc4)c2c1)CCCC3 [TCMDC-139063] | 91.52
2 | CCCCN(Cc1cnccc1-c1ccc(Br)cc1)c1ccc(C(O)(C(F)(F)F)C(F)(F)F)cc1 [TCMDC-135242] | 23.71
3 | Cc1cccc2nc(-c3ccc(-c4cccc(CN5CCN(c6ccncc6)CC5)c4)s3)[nH]c12.O=C(O)C(F)(F)F [TCMDC-132917] | 20.85
4 | O=C(/C=C/c1ccc(Cl)c(Cl)c1)NCCCCCN1CCC(NC(=S)Nc2ccc(Cl)cc2)CC1 [TCMDC-135898] | 6.847
5 | CCS[C@@H]1O[C@H](COC(=O)c2ccccc2)[C@H](OC(=O)c2ccccc2)[C@H](OC(=O)c2ccccc2)[C@H]1OC(=O)c1ccccc1 [TCMDC-137162] | 42.17
6 | Cn1nc(C(F)(F)F)cc1-c1ccc(C(=O)Nc2ccc3c(c2)CNCC3(C)C)s1 [TCMDC-141916] | 39.68
7 | O=C(c1ccccc1)N1CCC(CN2CCOC(c3ccccc3)(c3ccccc3)C2)CC1 [TCMDC-136346] | 86.1
8 | NC1CCN(CCc2ccc(NS(=O)(=O)c3ccc(-c4ccccc4)cc3)cc2)CC1 [TCMDC-134085] | 111.6
9 | CSc1ccc2ccccc2c1CNCCCCCCNCc1c(SC)ccc2ccccc12 [TCMDC-137758] | 72.82
10 | COc1ccc(Cl)cc1C(=O)Nc1ccc(-c2nc3ccccc3[nH]2)cc1 [TCMDC-125808] | 9.6
11 | CC1(C)NC(N)=NC(=N)N1OCCCO [TCMDC-131559] | -1.825
12 | CC(C)(C)CCOC(=O)N1CCc2c(cc(O)c(O)c2Cl)C(c2ccc(O)cc2)C1 (stereo not drawn) [TCMDC-141981] | -77.14
13 | O=C(Nc1ccc(C(=O)Oc2cccc3ccccc23)cc1)N[C@@H](Cc1ccc(O)cc1)C(=O)NC1CCN(Cc2ccc(O)cc2)C1 (stereo partly drawn) [TCMDC-135360] | -40.07
14 | c1ccc2c(c1)cc(CNCCCN1CCN(CCCNCc3cc4ccccc4c4ccccc34)CC1)c1ccccc12 [TCMDC-137914] | 113.5
15 | CN1CCN(c2ccc(Nc3ncc(C#N)c(Nc4ccccc4C(N)=O)n3)cc2)CC1 [TCMDC-134116] | -62.53
16 | O=[N+]([O-])c1ccc(C=NNc2nc3ccccc3[nH]2)cc1 [TCMDC-124105] | -75.71
17 | CO/C(=C\C=C\c1cc2cc(Cl)c(Cl)cc2[nH]1)C(=O)NCCN1CCCCC1 [TCMDC-139019] | 39.34
18 | CC1CCN(CC[C@H]2CCCN2S(=O)(=O)c2cccc(NC(=O)Nc3ccc(C(F)(F)F)cc3)c2)CC1 [TCMDC-141021] | -52.23
19 | O=C(Nc1ccc(-c2ccccc2)cc1)Nc1cccc(Cn2ncc(N3CCNCC3)c(Cl)c2=O)c1 [TCMDC-141920] | -37.77
20 | N#Cc1cncc(-c2nc3c(N4CCC(Cc5ccccc5)CC4)cccc3n2CCNCc2ccccc2)c1 [TCMDC-133546] | 51.69
21 | COc1cccc(CNCC(C)(C)c2nc(-c3ccc(Cl)c(O)c3)c(-c3ccncc3)[nH]2)c1 [TCMDC-140687] | -54.89
22 | Cc1[nH]cc(Br)c(=O)c1-c1ccc(Oc2ccccc2)cc1 [TCMDC-136196] | 35.13
23 | COc1ccccc1-c1cc(C(=O)N2CCN(S(=O)(=O)c3ccc(C)cc3)CC2)[nH]n1 [TCMDC-124398] | 19.71

Row | SMILES | % Inhibition [%]
24 | CN1CCN(Cc2ccc(-c3ccc4c(Nc5cc(O)c(F)cc5Cl)ccnc4c3)o2)CC1 [TCMDC-138486] | 4.683
25 | C=C1N(C)c2cc([N+](=O)[O-])c(N)cc2C1(C)C [TCMDC-125319] | -63.8
26 | COc1cccc(OC2CCN(C(=O)c3cc(C(C)(C)C)nn3Cc3ccccc3)CC2)c1 [TCMDC-134143] | -6.866
27 | O=C(O)C[C@H](NC(=O)CCCNC(=O)c1cccc(-c2ccc(Cl)c(Cl)c2)c1)C(=O)O [TCMDC-139508] | 11.45
28 | COc1cc(CNCCCCCCNCc2cc(OC)c(OC)c3ccccc23)c2ccccc2c1OC [TCMDC-137981] | 104.3
29 | Cc1cccc2[nH]c(-c3ccc(-c4cccc(NC(=O)NCc5ccc(F)cc5)c4)cc3)nc12 [TCMDC-133303] | -66.9
30 | CN(C)C1CCN(Cc2ccc(N3CCN(Cc4cccc5[nH]ccc45)CC3)nc2)CC1 [TCMDC-125091] | 12.57
31 | Fc1cccc(COc2ccc(Nc3ncnc4sc(C#C[C@H]5CC[C@H](CN6CCOCC6)N5)cc34)cc2Cl)c1 [TCMDC-135417] | -15.95
32 | O=C(/C=C/c1ccc(Cl)c(Cl)c1)NCCCCCN1CCC(NC(=O)c2ccc(F)c(F)c2)CC1 [TCMDC-135838] | -28.53
33 | Cc1c(C)c2c(c(C)c1O)CC[C@@](C)(C(=O)N1CCC(CN3CCC(c4c[nH]c5ccccc45)CC3)CC1)O2 [TCMDC-139899] | 79.54
34 | CC(C)c1ccc(CN2CCC(NC(=O)c3ccc(-c4cccc(Cl)c4)s3)CC2)cc1 [TCMDC-134347] | -17.88
35 | O=C(O)/C=C/c1cccc(F)c1F [TCMDC-124298] | -5.397
36 | COc1ccc(-c2cc(-c3ccc(S(C)(=O)=O)cc3)cnc2N)cn1 [TCMDC-133351] | 104.2
37 | O=C(Nc1cccc(CN2CCN(C(=O)c3cccs3)CC2)c1)c1cccs1 [TCMDC-136329] | 33.24
38 | COc1cc(F)c2ncc(Cl)c(CCN3CCC(NCc4ccc5c(n4)NC(=O)CS5)CC3)c2c1 [TCMDC-134318] | 94.95
39 | COc1ccc(Nc2nc(N/N=C/c3ccc(-c4ccc([N+](=O)[O-])cc4)o3)nc(Nc3ccccc3)n2)cc1 [TCMDC-124187] | 17.9
40 | O=[N+]([O-])c1ccc(Oc2ccccc2CNCC2CCN(CC3CCCCC3)CC2)cc1 [TCMDC-141414] | 46.86
41 | CCNc1cc(C(=O)N[C@@H](Cc2ccccc2)[C@H](O)CNC(C)CC(C)C)c(F)c(N2CCCCS2(=O)=O)c1 (stereo partly drawn) [TCMDC-135167] | 44.92
42 | COc1ccc(C2C(C(=O)Nc3ccc4c(c3)OCO4)c3cc(OC)c(OC)cc3C(=O)N2C)cc1 (stereo not drawn) [TCMDC-123593] | 37.81
43 | CC(C)CCNC(=O)c1cc(C(=O)c2cc(F)ccc2O)cn(CCC(C)C)c1=O [TCMDC-124499] | 0.8137
44 | C=CCOC1OC(COC(c2ccccc2)(c2ccccc2)c2ccccc2)C(OC(C)=O)C(OC(C)=O)C1NC(C)=O (stereo not drawn) [TCMDC-131992] | 13.79
45 | Cc1cccc(C(=O)NCCCN2CCC(NC(=O)/C=C/c3ccc(Cl)c(Cl)c3)CC2)c1 [TCMDC-133355] | -67.88
46 | NC(=O)C1CCN(Cc2cccc(-c3ccc(-c4nc5ccc(C(F)(F)F)cc5[nH]4)cc3)c2)CC1 [TCMDC-132691] | -22.66

Row | SMILES | % Inhibition [%]
47 | CN1CCCc2ccc(NC(=O)c3ccc(-c4cc(C(F)(F)F)nn4C)s3)cc2C1 [TCMDC-133945] | -15.63
48 | NC1=NC2(CCCCC2)N(OCCCOc2cccc3ccccc23)C(N)=N1 [TCMDC-131649] | 49.63
49 | CC(=O)Nc1ccc(CNCCc2ccc(NC(=O)c3cc(Cl)cc(Cl)c3)cc2)cc1 [TCMDC-140678] | 2.681
50 | Cc1cccc2[nH]c(-c3ccc(-c4cccc(NC(=O)Nc5cccc(C#N)c5)c4)cc3)nc12 [TCMDC-133198] | 83.69
51 | COc1cc(C2CCN(CCCCNC(=O)c3ccc(NC(=O)c4ccc(Cl)c(Cl)c4)cc3)CC2)ccc1OC(C)C [TCMDC-138286] | 111.4
52 | CC(CCc1ccccc1)NCC(O)c1cccc([N+](=O)[O-])c1 (stereo not drawn) [TCMDC-125728] | -0.1444
53 | Cc1[nH]c2ccccc2c1C1=CCN(CCCCC2(C)C(=O)Nc3cccc(F)c32)CC1 (stereo not drawn) [TCMDC-140942] | 52.59
54 | FC(F)(F)c1ccc(-c2ccc(CNC3CCN(CCN4CCOCC4)CC3)cc2)cc1 [TCMDC-136025] | 39
55 | NC1(C(=O)O)Cc2ccc(Cl)cc2C1 (stereo not drawn) [TCMDC-131768] | 8.887
56 | O=C(/C=C/c1ccc(Cl)c(Cl)c1)N1CCC(CNCc2cccc3cc[nH]c23)CC1 [TCMDC-134168] | -34.36
57 | Cc1cc2ncc(C(N)=O)c(Nc3ccc(N4CCOCC4)cc3)c2cc1S(C)(=O)=O.Cl [TCMDC-135825] | -8.581
58 | Oc1c(C(Nc2nc3ccccc3s2)c2ccc(OC(F)F)cc2)ccc2cccnc12 (stereo not drawn) [TCMDC-124379] | 115.4
59 | CN1CCN(c2ncnc3ccc(NC(=O)Nc4ccc(Cl)c(Cl)c4)cc23)CC1 [TCMDC-139439] | 21.32
60 | CCNc1cc(C(=O)N[C@@H](Cc2ccccc2)[C@H](O)CNC(C)(C)CSCC(C)C)cc(N2CCCC2=O)c1 [TCMDC-134311] | 69.93
61 | CCN(CC)CCN(Cc1ccc(-c2ccc(C(F)(F)F)cc2)cc1)C(=O)Cn1c(CCc2c(F)ccc(F)c2F)nc(=O)c2ccccc21 [TCMDC-140953] | 67.68
62 | Cc1cc2c(cc1C(F)(F)F)N(C(=O)Nc1cnc(OCCN(C)C)c(C(F)(F)F)c1)CC2 [TCMDC-139848] | 26.2
63 | CSC1=NC(=Nc2ccccc2C)C2(CCC(C(C)(C)C)CC2)N1c1ccccc1Cl (stereo not drawn) [TCMDC-124136] | 53.76
64 | COc1cc2nc(C)nc(Nc3ccc(Cc4ccccc4)cc3)c2cc1OC [TCMDC-131941] | 1.462
65 | Clc1ccccc1CNc1noc(-c2sccc2Br)n1 [TCMDC-134189] | -9.305
66 | COc1cc(-c2nc(-c3ccccc3)c(-c3ccccc3)[nH]2)ccc1OCCN(C)C [TCMDC-137716] | -85.41
67 | O=C(/C=C/c1ccc(Cl)c(Cl)c1)NCCCCCN1CCC(NC(=O)Nc2ccc(Cl)c(C(F)(F)F)c2)CC1 [TCMDC-135730] | 1.176
68 | CC(C)N1CCN(CCCNc2c3ccccc3nc3ccccc23)CC1 [TCMDC-137547] | 96.57
69 | COc1ccc(NC(=O)CCNc2cc(C)nc(NCCc3ccccc3)n2)cc1 [TCMDC-134770] | 41.15
